Usually viability stands for a read-out of living cells in per cent, often relative to untreated cells. What is called inhibition is the change of the read-out against control, counted positive when it falls.

Records with an inconclusive call do not appear. Active and inactive are the calls of the source.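 How the source made its calls, unless noted: active means cell viability at or below a set limit in both duplicate runs, the limit being the all-compound median minus 4 SD (cut at about 23% in these data, passing the limit was not always enough); inconclusive means no clear call, values can overlap the other calls; inactive means the rest.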

Assay [1] is described as follows: Her2 expression decrease, cell viability multiplex – SKBR3 breast tumor cells, AlphaScreen, ATP viability, primary screen (AID 461;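 active means Her2 level under about 52% in both replicate screens, with viability over 70% of control, limit read from the data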;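 on Her2 level: lower value means less Her2 protein in the cells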;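 on viability: percent of carrier control wells set as 100% viability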). Conditions: SKBR3 Her2 protein level, 18-24 h, measured here: SKBR3 viability, ATP luminescence, at 10 µM. In general terms: In Alpha technology, singlet oxygen from a donor bead excites a nearby acceptor bead.
Assay [2] addresses Receptor tyrosine-protein kinase erbB-2 (Homo sapiens) (UniProt P04626). Described as above. Conditions: 18-24 h, at 10 µM, stronger effect = lower value.
Assay [3] is described as follows: reduced viability of SK-BR-3 breast cancer cells – cell-based, 24 h, human, pilot screen (AID 572;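 active means viability at or below 10% of carrier control in both of two separate runs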;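 further: compound exposure lasted between 18 and 24 h rather than exactly 24 h; 100% = carrier-treated control wells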). To be noted: SK-BR-3 viability, CellTiter-Glo luminescence, at 10 µM, stronger effect = lower value.
Assay [4] in a line: HUVEC growth inhibition – cell-based, human, primary screen (AID 575;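 active means viability at or below 30% in both replicate assays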;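 further: 100% = median of untreated cell wells with 0.1% DMSO on each plate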). Conditions: HUVEC proliferation, CellTiter-Glo luminescence, 72 h; at 10 µM; stronger effect = lower value. A general note: Cellular ATP, detected with luciferase, serves as a proxy for viable cell number.
Assay [5] can be described thus: H69AR cell proliferation blockers – human, duplicate replicates, primary screen (AID 580;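 active means viability at or under a set limit in both replicates, limit being median viability minus 3 SD, cut at about 48% in these data, passing the limit was not always enough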;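 further: 100% = mean luminescence of untreated wells and 0% = no signal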). Conditions: H69AR lung tumor cells viability, ATP luminescence, 72 h; at 10 µM; stronger effect = lower value.
The nature of assay [6]: MRP1 drug-resistance reversers in H69AR cells – cell-based, doxorubicin co-treatment, pilot screen (AID 601;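 active means viability loss from added drug above about 55%, and viability with drug at most 40%, in both replicates, limit read from the data, passing the limit was not always enough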). To be noted: CellTiter-Glo, 72 h, at 10 µM; for differential viability (reversal): stronger effect = higher value.
Assay [7] is described as follows: yeast transport mutant growth inhibition pilot in 384-well plates, post-Golgi transport modulator project (AID 636; in the data active means inhibition above about 31%). Conditions: absorbance 615 nm, about 18 h, stronger effect = higher value.
A short description of assay [8]: growth suppression of yeast trafficking mutant, preliminary HTS, modulators of trafficking downstream of Golgi apparatus project, 1536-format plate, OD 615 nm (AID 637; in the data active means inhibition above about 30%). Conditions: yeast transport mutant growth, absorbance 615 nm, 18 h; stronger effect = higher value.
Assay [9] is described as follows: S. cerevisiae growth inhibition in permissive medium (OD615), pilot counter-assay for S. cerevisiae lifespan shortening project, permissive growth control (AID 705;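 active means growth inhibition above 25% in both replicates, a cutoff set 3 SD above the mean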). To be noted: OD615, 24 h, at 10 µM, stronger effect = higher value.
Assay [10] in a line: S. cerevisiae growth inhibition in restrictive medium, OD615, pilot screen, restrictive growth control, yeast lifespan reduction project (AID 706;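 active means growth inhibition above a set limit, 3 SD over mean compound inhibition, in both replicates, cut at about 43% in these data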;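 further: modified DeaD lifespan yeast strain shifted to restrictive glucose medium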). To be noted: OD615, 48 h, at 10 µM, stronger effect = higher value.
A short description of assay [11]: doxorubicin toxicity protection in MRP-1 cells – H69AR cells, CellTiter-Glo, duplicate, MRP-1 activator project, pilot screen (AID 807;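 active means viability increase at or above a cutoff of the median across tested compounds plus 3 SD, cut at about 8.5% in these data, passing the limit was not always enough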;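 further: compound pretreatment 18-22 h then 72 h combined with doxorubicin; 0% = doxorubicin alone and 100% = vehicle without doxorubicin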). Conditions: H69AR viability with doxorubicin, CellTiter-Glo luminescence; at 10 µM; stronger effect = higher value.
Assay [12] in a line: viability of HCT116 without oncogenic beta-catenin – human colon tumor cells, pilot screen (AID 823).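 Further: 0% = wells killed by 20 µM Hyamine and 100% = untreated DMSO cell wells.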 Conditions: HCT116 beta-catenin knockout viability, CellTiter-Glo, 60 h; at 10 µM; stronger effect = lower value.
The nature of assay [13]: viability of PTEN-null HCT116 cells – cell-based, HCT116 clonal line, CellTiter-Glo, pilot screen (AID 824;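 active means viability at or below 27.92% in each of two runs, the all-compound median minus 4 SD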;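 further: 0% = 20 µM Hyamine control and 100% = vehicle cell control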). To be noted: HCT116 PTEN-deleted viability, 60 h, at 10 µM, stronger effect = lower value.
A short description of assay [14]: RAM pathway blockade in budding yeast – dse1pr::URA3 reporter, 5-FOA selection, pilot screen (AID 869;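 active means inhibition over a set limit, the all-compound mean plus 3 SD, in both replicate runs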;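 further: 0% = DMSO wells with no growth and 100% = 10 µM 1-NA-PP1 with full growth; RAM network block rescues cells from 5-FOA so hits raise OD615 growth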). Conditions: S. cerevisiae dse1pr::URA3 5-FOA growth, OD615, 2 d; at 10 µM; stronger effect = higher value; strain carries analog-sensitive mutant Cbk1 kinase.
A short description of assay [15]: RAM signaling pathway blockade in yeast – S. cerevisiae, Pdr1DBD-CYC8 efflux-inhibited sensitized strain, primary screen (AID 1298;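 active means RAM network inhibition above 8.4% in each of two replicates, 3 SD over the compound average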;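 further: 0% = DMSO untreated cells without growth and 100% = 10 µM 1-NA-PP1 full growth; higher means more yeast growth rescued from 5-FOA killing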). To be noted: S. cerevisiae cbk1-as DSE1-URA3 strain, 5-FOA growth OD615, 2 d; at 50 µM; stronger effect = higher value.
The mark [16] stands for this setting: H69AR cells + 2 uM doxorubicin, measured here: viability with 2 uM doxorubicin, stronger effect = lower value.
Setting [17] is: H69AR cells, compound alone cytotoxicity.

Receptor tyrosine-protein kinase erbB-2 (Homo sapiens), sequence (P04626 whole entry, looked up): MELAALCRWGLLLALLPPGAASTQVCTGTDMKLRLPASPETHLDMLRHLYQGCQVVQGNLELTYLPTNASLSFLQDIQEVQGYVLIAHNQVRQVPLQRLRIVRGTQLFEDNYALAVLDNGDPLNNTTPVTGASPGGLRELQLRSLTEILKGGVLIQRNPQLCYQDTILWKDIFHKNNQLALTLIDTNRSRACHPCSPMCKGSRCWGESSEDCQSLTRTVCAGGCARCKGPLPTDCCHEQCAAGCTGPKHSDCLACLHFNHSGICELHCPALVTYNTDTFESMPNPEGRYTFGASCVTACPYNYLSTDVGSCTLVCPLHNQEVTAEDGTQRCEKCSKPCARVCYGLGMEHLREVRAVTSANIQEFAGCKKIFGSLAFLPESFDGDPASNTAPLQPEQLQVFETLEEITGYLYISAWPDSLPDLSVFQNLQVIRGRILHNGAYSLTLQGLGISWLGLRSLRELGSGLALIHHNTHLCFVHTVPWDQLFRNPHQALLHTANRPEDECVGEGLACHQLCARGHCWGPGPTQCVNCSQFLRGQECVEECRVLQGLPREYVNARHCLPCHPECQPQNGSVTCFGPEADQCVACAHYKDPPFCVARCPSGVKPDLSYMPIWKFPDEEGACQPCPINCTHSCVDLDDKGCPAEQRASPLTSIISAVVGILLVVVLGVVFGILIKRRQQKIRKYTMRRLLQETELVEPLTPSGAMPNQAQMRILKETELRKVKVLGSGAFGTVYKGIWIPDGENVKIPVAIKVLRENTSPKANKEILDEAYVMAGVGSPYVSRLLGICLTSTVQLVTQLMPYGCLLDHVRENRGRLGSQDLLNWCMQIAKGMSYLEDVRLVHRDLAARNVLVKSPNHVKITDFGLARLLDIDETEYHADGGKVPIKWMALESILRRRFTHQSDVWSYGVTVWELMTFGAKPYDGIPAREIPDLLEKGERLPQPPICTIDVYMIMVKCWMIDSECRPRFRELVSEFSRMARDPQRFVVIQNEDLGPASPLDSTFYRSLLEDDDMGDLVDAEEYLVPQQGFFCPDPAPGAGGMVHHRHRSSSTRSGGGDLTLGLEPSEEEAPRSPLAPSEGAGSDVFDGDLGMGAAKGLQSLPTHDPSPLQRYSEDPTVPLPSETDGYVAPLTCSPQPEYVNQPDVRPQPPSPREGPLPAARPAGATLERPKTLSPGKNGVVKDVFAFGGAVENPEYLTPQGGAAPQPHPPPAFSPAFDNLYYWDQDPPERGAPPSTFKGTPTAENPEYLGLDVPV

In the case of `COCCOC(=O)c1[nH]c2c(c1C)C(=O)CC(c1ccco1)C2` (stereo not given), the viability in [1] is 85%; in assay [3], 85% (inactive); in assay [4] it was 57% (inactive); in assay [5], 23.6% (active); in assay [6] (setting [16]), 60.9%; in [6] (setting [17]) it was 23.6%. The viability in assay [12] was 18.9% (active); in assay [13] it was 23.9% (active). Also, the Her2 level in assay [2] was 71.5% (inactive). Besides, the differential viability (reversal) in [6] (H69AR cells + 2 uM doxorubicin) was -37.2% (inactive). Moreover, the inhibition is 0.64% (inactive) in assay [7], 5.67% (inactive) in assay [8] and 2.79% (inactive) in [14]. The growth inhibition is -16% (inactive) in [9] and -15.1% (inactive) in assay [10]. Also, in assay [11], the viability increase is -4.07% (inactive). For the same molecule, the RAM network inhibition in assay [15] was 2.52% (inactive).

In the case of `Cc1nc2ccc(S(=O)(=O)NC(C(=O)NCc3cccs3)C(C)C)cc2s1` (stereo not given), the viability is 88.5% in [1]; 88.5% (inactive) in assay [3]; 97.9% (inactive) in [4]; 111% (inactive) in assay [5]; 92.6% in assay [6] (setting [16]); 111% in [6] (setting [17]). Further, the figures for the viability in [12] and in assay [13] were 102% (inactive) and 99.6% (inactive), respectively. For the same molecule, the Her2 level in assay [2] is 116% (inactive). The differential viability (reversal) in [6] (H69AR cells + 2 uM doxorubicin) is 18.2% (inactive). The inhibition in assay [7] is -5% (inactive); in assay [8], -2.67% (inactive); in assay [14], 2.96% (inactive). The growth inhibition is -3.81% (inactive) in assay [9] and -9.54% (inactive) in [10]. In addition, in [11], the viability increase was -0.45% (inactive). Moreover, in [15], the RAM network inhibition was 5.02% (inactive).

With `CCOC(=O)Cn1c(CCC(=O)O)ccc1-c1ccc(F)cc1`, the viability in [1] is 99%; in assay [3] it was 99% (inactive); in assay [4], 106% (inactive); in assay [5] it was 84.3% (inactive); in assay [6] (setting [16]), 92.6%; in assay [6] (setting [17]), 84.3%. Also, the viability in [12] was 102% (inactive); in [13] it was 101% (inactive). Moreover, the Her2 level in assay [2] is 101% (inactive). Besides, the differential viability (reversal) in assay [6] (H69AR cells + 2 uM doxorubicin) is -8.34% (inactive). The inhibition is -5.6% (inactive) in assay [7], 3.33% (inactive) in assay [8] and 0.72% (inactive) in assay [14]. The growth inhibition was -9.79% (inactive) in assay [9] and -2.42% (inactive) in [10]. In addition, the viability increase in assay [11] is -2.3% (inactive). Further, the RAM network inhibition in assay [15] was 2.74% (inactive).

For `COc1ccc(N2CCN(CCCNS(=O)(=O)c3c(C)noc3/C=C/N(C)C)CC2)cc1`, the viability in [1] was 99.5%; in [3], 99.5% (inactive); in [4], 83.1% (inactive); in [5] it was 92.9% (inactive); in assay [6] (setting [16]), 92.8%; in assay [6] (setting [17]), 92.9%. The viability is 81% (inactive) in [12] and 83.7% (inactive) in assay [13]. In assay [2], the Her2 level was 94.5% (inactive). Also, the differential viability (reversal) in assay [6] (H69AR cells + 2 uM doxorubicin) was 0.17% (inactive). Besides, the results for the inhibition in [7], in assay [8] and in assay [14] were -7.33% (inactive), -4.43% (inactive) and 1.67% (inactive), respectively. The values for the growth inhibition in [9] and in assay [10] were -4.88% (inactive) and 12% (inactive), respectively. For the same molecule, the viability increase in assay [11] is -2.75% (inactive). The RAM network inhibition in assay [15] was 7% (inactive).

With `COC(=O)C1=C(C)NC2=C(C(=O)CCC2)C1c1coc2ccccc2c1=O` (stereo not given), the viability in [1] was 91%; in assay [3], 91% (inactive); in assay [4], 97.7% (inactive); in assay [5] it was 93% (inactive); in [6] (setting [16]), 90.9%; in assay [6] (setting [17]), 93%. Besides, the viability is 89.4% (inactive) in assay [12] and 90.1% (inactive) in assay [13]. Moreover, the Her2 level in assay [2] was 81% (inactive). Moreover, the differential viability (reversal) in assay [6] (H69AR cells + 2 uM doxorubicin) was 2.12% (inactive). In addition, the values for the inhibition in assay [7], in assay [8] and in assay [14] were -3.97% (inactive), -1.5% (inactive) and 2.04% (inactive), respectively. Moreover, the results for the growth inhibition in assay [9] and in assay [10] were -7.39% (inactive) and 6.02% (inactive), respectively. Moreover, the viability increase in [11] is -4.25% (inactive). Also, the RAM network inhibition in assay [15] is 1.39% (inactive).

The values are drawn from PubChem BioAssay.
